The supplement of paper PMC4022240
± gives the standard deviation.

What was measured:
Experiment in all cases: peptide microarray binding signal (635 nm), min-max normalized on array (fraction of array maximum); higher = stronger binding
Conditions in all cases: peptide region: H3 5-17
[1] = target: T1, HaloTag-ATRX ADD domain (163-292)
T1 chain: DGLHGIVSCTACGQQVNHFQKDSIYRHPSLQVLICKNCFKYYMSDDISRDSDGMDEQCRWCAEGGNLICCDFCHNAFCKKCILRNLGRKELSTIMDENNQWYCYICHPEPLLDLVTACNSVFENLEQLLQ
How it was run: (§1)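 Triplicate spots of histone 13-mer peptide–cellulose conjugates with a Cy3 tracer were printed on nitrocellulose and probed for 1 h at 4°C with biotin-labelled HaloTag reader fusions (10 nM to 1 μM) plus streptavidin-Alexa Fluor 647 or rabbit histone antibodies (1:10,000 to 1:2,000) plus anti-rabbit Alexa 647. An Axon GenePix 4000B read the 635 nm channel. Binding signal is the spot-triplicate mean intensity after min-max scaling within each library.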

[2] = target: HaloTag-ING2 PHD (mouse Ing2 200-280)
How it was run: as §1

[3] = target: anti-H3K4me3 antibody ab8580
How it was run: as §1

[4] = target: anti-H3K9me3 antibody ab8898
How it was run: as §1

[5] = peptide modifications: H3R8me2s H3K9me1, binder concentration: 1:2,000 dilution
[6] = peptide modifications: H3R8me2s H3K9me1, binder concentration: 1:10,000 dilution
[7] = peptide modifications: H3S10ph H3K14ac, binder concentration: 1:2,000 dilution
[8] = peptide modifications: H3S10ph H3K14ac, binder concentration: 1:10,000 dilution
[9] = peptide modifications: H3S10ph H3K14me1, binder concentration: 1:2,000 dilution
[10] = peptide modifications: H3S10ph H3K14me1, binder concentration: 1:10,000 dilution
[11] = peptide modifications: H3R8me2s H3K9me3, binder concentration: 1:2,000 dilution
[12] = peptide modifications: H3R8me2s H3K9me3, binder concentration: 1:10,000 dilution
[13] = peptide modifications: H3S10ph H3K14me2, binder concentration: 1:2,000 dilution
[14] = peptide modifications: H3S10ph H3K14me2, binder concentration: 1:10,000 dilution
[15] = peptide modifications: H3R8me2s H3K9me2, binder concentration: 1:2,000 dilution
[16] = peptide modifications: H3R8me2s H3K9me2, binder concentration: 1:10,000 dilution
[17] = peptide modifications: H3R8me2s H3T11ph, binder concentration: 1:2,000 dilution
[18] = peptide modifications: H3R8me2s H3T11ph, binder concentration: 1:10,000 dilution
[19] = peptide modifications: H3R8me2s H3K9ac, binder concentration: 1:2,000 dilution
[20] = peptide modifications: H3R8me2s H3K9ac, binder concentration: 1:10,000 dilution
[21] = peptide modifications: H3R8me2s H3S10ph, binder concentration: 1:2,000 dilution
[22] = peptide modifications: H3R8me2s H3S10ph, binder concentration: 1:10,000 dilution
[23] = peptide modifications: H3R8me2s, binder concentration: 1:2,000 dilution
[24] = peptide modifications: H3R8me2s, binder concentration: 1:10,000 dilution

B1: H3 5-17 Q T A Rme2s Kme S T G G K A P R (peptide)
chain: QTARKSTGGKAPR
[1]; peptide modifications: H3R8me2s H3K9me1, binder concentration: 50 nM
  peptide microarray binding signal: 0.0141 ± 0.0025
[1]; peptide modifications: H3R8me2s H3K9me1, binder concentration: 500 nM
  peptide microarray binding signal: 0.0312 ± 0.016
[2]; peptide modifications: H3R8me2s H3K9me1, binder concentration: 10 nM
  peptide microarray binding signal: 0.0334 ± 0.0012
[2]; peptide modifications: H3R8me2s H3K9me1, binder concentration: 100 nM
  peptide microarray binding signal: 0.0522 ± 0.0014
[3]; [5]
  peptide microarray binding signal: 0.0185 ± 0.0025
[3]; [6]
  peptide microarray binding signal: 0.0237 ± 0.00078
[4]; [5]
  peptide microarray binding signal: 0.0146 ± 0.0028
[4]; [6]
  peptide microarray binding signal: 0.0153 ± 0.0016

B2: H3 5-17 Q T A R K Sph T G G Kac A P R (peptide)
chain: QTARKSTGGKAPR
[1]; peptide modifications: H3S10ph H3K14ac, binder concentration: 50 nM
  peptide microarray binding signal: 0.0047 ± 0.00015
[1]; peptide modifications: H3S10ph H3K14ac, binder concentration: 500 nM
  peptide microarray binding signal: 0.0165 ± 0.0018
[2]; peptide modifications: H3S10ph H3K14ac, binder concentration: 10 nM
  peptide microarray binding signal: 0.0122 ± 0.0017
[2]; peptide modifications: H3S10ph H3K14ac, binder concentration: 100 nM
  peptide microarray binding signal: 0.0326 ± 0.0032
[3]; [7]
  peptide microarray binding signal: 0.00136 ± 0.00015
[3]; [8]
  peptide microarray binding signal: 0.0012 ± 3.2e-05
[4]; [7]
  peptide microarray binding signal: 0.00435 ± 0.00042
[4]; [8]
  peptide microarray binding signal: 0.00213 ± 7.1e-05

B3: H3 5-17 Q T A R K Sph T G G Kme A P R (peptide)
chain: QTARKSTGGKAPR
[1]; peptide modifications: H3S10ph H3K14me1, binder concentration: 50 nM
  peptide microarray binding signal: 0.00426 ± 0.0003
[1]; peptide modifications: H3S10ph H3K14me1, binder concentration: 500 nM
  peptide microarray binding signal: 0.007715 ± 7.2e-05
[2]; peptide modifications: H3S10ph H3K14me1, binder concentration: 10 nM
  peptide microarray binding signal: 0.00424 ± 0.00075
[2]; peptide modifications: H3S10ph H3K14me1, binder concentration: 100 nM
  peptide microarray binding signal: 0.0102 ± 0.0023
[3]; [9]
  peptide microarray binding signal: 0.000396 ± 7e-06
[3]; [10]
  peptide microarray binding signal: 0.000399
[4]; [9]
  peptide microarray binding signal: 0.00077 ± 4.1e-05
[4]; [10]
  peptide microarray binding signal: 0.000404 ± 4.4e-06

B4: H3 5-17 Q T A Rme2s Kme3 S T G G K A P R (peptide)
chain: QTARKSTGGKAPR
[1]; peptide modifications: H3R8me2s H3K9me3, binder concentration: 50 nM
  peptide microarray binding signal: 0.00251 ± 0.00011
[1]; peptide modifications: H3R8me2s H3K9me3, binder concentration: 500 nM
  peptide microarray binding signal: 0.00471 ± 9.5e-05
[2]; peptide modifications: H3R8me2s H3K9me3, binder concentration: 10 nM
  peptide microarray binding signal: 0.00979 ± 0.00031
[2]; peptide modifications: H3R8me2s H3K9me3, binder concentration: 100 nM
  peptide microarray binding signal: 0.0103 ± 0.00024
[3]; [11]
  peptide microarray binding signal: 0.0199 ± 0.0017
[3]; [12]
  peptide microarray binding signal: 0.0138 ± 0.0027
[4]; [11]
  peptide microarray binding signal: 0.094 ± 0.0025
[4]; [12]
  peptide microarray binding signal: 0.0691 ± 0.0084

B5: H3 5-17 Q T A R K Sph T G G Kme2 A P R (peptide)
chain: QTARKSTGGKAPR
[1]; peptide modifications: H3S10ph H3K14me2, binder concentration: 50 nM
  peptide microarray binding signal: 0.0068 ± 0.00015
[1]; peptide modifications: H3S10ph H3K14me2, binder concentration: 500 nM
  peptide microarray binding signal: 0.015 ± 0.00086
[2]; peptide modifications: H3S10ph H3K14me2, binder concentration: 10 nM
  peptide microarray binding signal: 0.00597 ± 0.00047
[2]; peptide modifications: H3S10ph H3K14me2, binder concentration: 100 nM
  peptide microarray binding signal: 0.0125 ± 0.0027
[3]; [13]
  peptide microarray binding signal: 0.00874 ± 0.00064
[3]; [14]
  peptide microarray binding signal: 0.0077 ± 0.0015
[4]; [13]
  peptide microarray binding signal: 0.00565 ± 0.00062
[4]; [14]
  peptide microarray binding signal: 0.00294 ± 0.00015

B6: H3 5-17 Q T A Rme2s Kme2 S T G G K A P R (peptide)
chain: QTARKSTGGKAPR
[1]; peptide modifications: H3R8me2s H3K9me2, binder concentration: 50 nM
  peptide microarray binding signal: 0.00545 ± 0.0001
[1]; peptide modifications: H3R8me2s H3K9me2, binder concentration: 500 nM
  peptide microarray binding signal: 0.00886 ± 0.00071
[2]; peptide modifications: H3R8me2s H3K9me2, binder concentration: 10 nM
  peptide microarray binding signal: 0.0168 ± 0.00063
[2]; peptide modifications: H3R8me2s H3K9me2, binder concentration: 100 nM
  peptide microarray binding signal: 0.0228 ± 0.0012
[3]; [15]
  peptide microarray binding signal: 0.0112 ± 0.0011
[3]; [16]
  peptide microarray binding signal: 0.0122 ± 0.002
[4]; [15]
  peptide microarray binding signal: 0.0214 ± 0.0029
[4]; [16]
  peptide microarray binding signal: 0.0131 ± 0.00022

B7: H3 5-17 Q T A Rme2s K S Tph G G K A P R (peptide)
chain: QTARKSTGGKAPR
[1]; peptide modifications: H3R8me2s H3T11ph, binder concentration: 50 nM
  peptide microarray binding signal: 0.00458 ± 6e-05
[1]; peptide modifications: H3R8me2s H3T11ph, binder concentration: 500 nM
  peptide microarray binding signal: 0.0138 ± 0.0057
[2]; peptide modifications: H3R8me2s H3T11ph, binder concentration: 10 nM
  peptide microarray binding signal: 0.0277 ± 0.00076
[2]; peptide modifications: H3R8me2s H3T11ph, binder concentration: 100 nM
  peptide microarray binding signal: 0.0321 ± 0.004
[3]; [17]
  peptide microarray binding signal: 0.0081 ± 0.0027
[3]; [18]
  peptide microarray binding signal: 0.00474 ± 0.00064
[4]; [17]
  peptide microarray binding signal: 0.00136 ± 0.00012
[4]; [18]
  peptide microarray binding signal: 0.001441 ± 1.4e-05

B8: H3 5-17 Q T A Rme2s Kac S T G G K A P R (peptide)
chain: QTARKSTGGKAPR
[1]; peptide modifications: H3R8me2s H3K9ac, binder concentration: 50 nM
  peptide microarray binding signal: 0.0102 ± 0.00014
[1]; peptide modifications: H3R8me2s H3K9ac, binder concentration: 500 nM
  peptide microarray binding signal: 0.0189 ± 0.00053
[2]; peptide modifications: H3R8me2s H3K9ac, binder concentration: 10 nM
  peptide microarray binding signal: 0.0344 ± 0.0018
[2]; peptide modifications: H3R8me2s H3K9ac, binder concentration: 100 nM
  peptide microarray binding signal: 0.064 ± 0.0047
[3]; [19]
  peptide microarray binding signal: 0.0111 ± 0.0022
[3]; [20]
  peptide microarray binding signal: 0.0146 ± 0.00068
[4]; [19]
  peptide microarray binding signal: 0.011 ± 0.00081
[4]; [20]
  peptide microarray binding signal: 0.00899 ± 0.0016

B9: H3 5-17 Q T A Rme2s K Sph T G G K A P R (peptide)
chain: QTARKSTGGKAPR
[1]; peptide modifications: H3R8me2s H3S10ph, binder concentration: 50 nM
  peptide microarray binding signal: 0.00683 ± 0.0003
[1]; peptide modifications: H3R8me2s H3S10ph, binder concentration: 500 nM
  peptide microarray binding signal: 0.0161 ± 0.0014
[2]; peptide modifications: H3R8me2s H3S10ph, binder concentration: 10 nM
  peptide microarray binding signal: 0.0274 ± 0.00033
[2]; peptide modifications: H3R8me2s H3S10ph, binder concentration: 100 nM
  peptide microarray binding signal: 0.0477 ± 0.0078
[3]; [21]
  peptide microarray binding signal: 0.00423 ± 0.00039
[3]; [22]
  peptide microarray binding signal: 0.00548 ± 0.00014
[4]; [21]
  peptide microarray binding signal: 0.00403 ± 0.0009
[4]; [22]
  peptide microarray binding signal: 0.00363 ± 0.00015

B10: H3 5-17 Q T A Rme2s K S T G G K A P R (peptide)
chain: QTARKSTGGKAPR
[1]; peptide modifications: H3R8me2s, binder concentration: 50 nM
  peptide microarray binding signal: 0.00245 ± 0.00023
[1]; peptide modifications: H3R8me2s, binder concentration: 500 nM
  peptide microarray binding signal: 0.00352 ± 0.00033
[2]; peptide modifications: H3R8me2s, binder concentration: 10 nM
  peptide microarray binding signal: 0.00412 ± 0.00015
[2]; peptide modifications: H3R8me2s, binder concentration: 100 nM
  peptide microarray binding signal: 0.00184 ± 6.7e-05
[3]; [23]
  peptide microarray binding signal: 0.0129 ± 0.0069
[3]; [24]
  peptide microarray binding signal: 0.0128 ± 0.0042
[4]; [23]
  peptide microarray binding signal: 0.00237 ± 0.00021
[4]; [24]
  peptide microarray binding signal: 0.00415 ± 0.00028
